# From PubChem BioAssay (NCI)
# Compounds without any hit were thinned out: in the full panel of roughly 79,000, 15% have a hit. Unmarked numbers belong to inactive results. Activity calls are given as the source filed them. Cut-off read from the data, not from the text of the source: active = growth inhibition above about 70%; inactive = the rest.
# Assay: NCI Yeast Anticancer Drug Screen. Data for the rad50 strain (AID 155);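 note: 0% = growth of vehicle-only cultures of the same strain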
# Conditions: S. cerevisiae rad50 strain growth inhibition, stronger effect = higher value
# Protocol: Growth inhibition of yeast strains with defined genetic alterations is measured as a screen for potential anti-cancer activity. Selected strains with alterations in DNA damage repair or cell cycle control were exposed to compounds and growth inhibition was measured relative to vehicle treated controls. The strain used in this assay is rad50
# [1] = at 5.0 µM (retest, dose inferred, filed as 0.5)
# [2] = at 50.0 µM (retest, dose inferred, filed as 5.0)
SMILES,growth inhibition (at 1.2 µM),growth inhibition (at 3.7 µM),growth inhibition [1],growth inhibition (at 11.0 µM),growth inhibition (at 33.0 µM),growth inhibition [2],growth inhibition (at 50.0 µM),growth inhibition (at 100.0 µM)
O=C1Nc2ccc(Br)cc2C1=Nc1ccc2c(c1)OCO2,-29%,-26%,47%,-27%,-27%,60%,-9.9%,-10%
CC(C)(C)C1=CC(=CC=C2C=CN(CCCCCCCCCCCO)C=C2)C=C(C(C)(C)C)C1=O,-3%,48%,86% (active),99% (active),98% (active),95% (active),99.2% (active),98% (active)
O=C1C=C(Cl)C(=O)N1c1cccc(Cl)c1,11%,86% (active),87% (active),99% (active),99% (active),97% (active),99.5% (active),99% (active)
CC(C)=NOC(=O)Nc1ccc(Cl)cc1,2%,11%,87% (active),-3%,28%,98% (active),58.2%,67%
CCCCCCCCCCCC1=NCCO1,9%,18%,-11%,14%,29%,8%,25.1%,99% (active)
